Reference: PubChem BioAssay AID1159580 (chemical genetic matrix, 2015)
Several values for one entry are separate records, joined by “and”; a condition that tells them apart may be missing. Equal values may be shown once. Hit rate of the full screen: of about 5,500 compounds, about 2,000 (36%) were called active. Not shown: some 18% with an inconclusive outcome. The list shows a part of the results. Values without a mark were called inactive. Rule as the data show it: active = normalized growth mostly below about 0.91 (no sharp cut-off); inconclusive = no clear call, values can overlap the other calls; inactive = mostly above about 0.92.

Assay: chemical genetic growth profiling, strain panel (AID 1159580);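 also: tested at 20 µM; growth read once vehicle control cultures reached saturation at 30 °C; 1 = growth at the plate median or of vehicle wells; lower values mean less growth of the strain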
Conditions: S. cerevisiae deletion strains, growth OD

**Q.** Which normalized growth (locus YAL021C, strain ccr4, stronger effect = lower value) does the source give for `CCn1cc(C(=O)O)c(=O)c2cnc(N3CCCC3)nc21` here?
**A.** The normalized growth was 0.898 (active).

**Q.** What about the normalized growth (locus YAL026C, strain drs2, stronger effect = lower value) of the same compound?
**A.** Its normalized growth is 0.956.

**Q.** What about the normalized growth (locus YAL030W, strain snc1, stronger effect = lower value) of the same compound?
**A.** The normalized growth was 0.997.

**Q.** What about the normalized growth (locus YBL061C, strain skt5, stronger effect = lower value) of the same compound?
**A.** Its normalized growth is 1.01.

**Q.** And the normalized growth (locus YBR009C, strain hhf1, stronger effect = lower value)?
**A.** The normalized growth was 1.04.

**Q.** What about the normalized growth (locus YBR021W, strain FUR4, stronger effect = lower value) of the same compound?
**A.** The normalized growth was 1.03.

**Q.** And the normalized growth (locus YBR023C, strain chs3, stronger effect = lower value)?
**A.** The normalized growth was 1.

**Q.** What about the normalized growth (locus YBR171W, strain sec66, stronger effect = lower value) of the same compound?
**A.** The normalized growth was 1.

**Q.** And the normalized growth (locus YBR229C, strain ROT2, stronger effect = lower value)?
**A.** Its normalized growth is 1.01.

**Q.** And the normalized growth (locus YBR231C, strain swc5, stronger effect = lower value)?
**A.** The normalized growth was 1.03.

**Q.** What about the normalized growth (locus YBR279W, strain paf1, stronger effect = lower value) of the same compound?
**A.** Its normalized growth is 0.989.

**Q.** And the normalized growth (locus YCL011C, strain gbp2, stronger effect = lower value)?
**A.** The normalized growth was 1.

**Q.** And the normalized growth (locus YCL016C, strain dcc1, stronger effect = lower value)?
**A.** The normalized growth was 1.

**Q.** What about the normalized growth (locus YCL029C, strain bik1, stronger effect = lower value) of the same compound?
**A.** Its normalized growth is 0.997.

**Q.** And the normalized growth (locus YCL061C, strain MRC1, stronger effect = lower value)?
**A.** The normalized growth was 1.

**Q.** And the normalized growth (locus YCL069W, strain vba3, stronger effect = lower value)?
**A.** Its normalized growth is 0.997.

**Q.** What about the normalized growth (locus YCR088W, strain abp1, stronger effect = lower value) of the same compound?
**A.** The normalized growth was 1.01.

**Q.** And the normalized growth (locus YDL005C, strain med2, stronger effect = lower value)?
**A.** Its normalized growth is 1.

**Q.** What about the normalized growth (locus YDL035C, strain GPR1, stronger effect = lower value) of the same compound?
**A.** Its normalized growth is 1.02.

**Q.** And the normalized growth (locus YDL040C, strain nat1, stronger effect = lower value)?
**A.** The normalized growth was 0.991.

**Q.** What about the normalized growth (locus YDL074C, strain BRE1, stronger effect = lower value) of the same compound?
**A.** Its normalized growth is 1.04.

**Q.** What about the normalized growth (locus YDL101C, strain DUN1, stronger effect = lower value) of the same compound?
**A.** Its normalized growth is 1.02.

**Q.** What about the normalized growth (locus YDL134C, strain PPH21, stronger effect = lower value) of the same compound?
**A.** The normalized growth was 1.03.

**Q.** What about the normalized growth (locus YDL185W, strain tfp1, stronger effect = lower value) of the same compound?
**A.** The normalized growth was 1.01.

**Q.** And the normalized growth (locus YDL192W, strain arf1, stronger effect = lower value)?
**A.** The normalized growth was 0.993.

**Q.** What about the normalized growth (locus YDR001C, strain nth1, stronger effect = lower value) of the same compound?
**A.** Its normalized growth is 1.01.

**Q.** What about the normalized growth (locus YDR069C, strain doa4, stronger effect = lower value) of the same compound?
**A.** Its normalized growth is 1.

**Q.** And the normalized growth (locus YDR101C, strain arx1, stronger effect = lower value)?
**A.** Its normalized growth is 0.999.

**Q.** And the normalized growth (locus YDR137W, strain rgp1, stronger effect = lower value)?
**A.** Its normalized growth is 0.95.

**Q.** What about the normalized growth (locus YDR159W, strain sac3, stronger effect = lower value) of the same compound?
**A.** Its normalized growth is 1.01.

**Q.** And the normalized growth (locus YDR162C, strain NBP2, stronger effect = lower value)?
**A.** The normalized growth was 1.01.

**Q.** What about the normalized growth (locus YDR195W, strain ref2) of the same compound?
**A.** Its normalized growth is 1.04.

**Q.** What about the normalized growth (locus YDR297W, strain sur2, stronger effect = lower value) of the same compound?
**A.** The normalized growth was 1.01.

**Q.** And the normalized growth (locus YDR318W, strain mcm21, stronger effect = lower value)?
**A.** The normalized growth was 1.

**Q.** And the normalized growth (locus YDR334W, strain swr1, stronger effect = lower value)?
**A.** The normalized growth was 1.01.

**Q.** And the normalized growth (locus YDR335W, strain msn5, stronger effect = lower value)?
**A.** The normalized growth was 1.

**Q.** What about the normalized growth (locus YDR388W, stronger effect = lower value) of the same compound?
**A.** The normalized growth was 1.01.

**Q.** And the normalized growth (locus YDR392W, strain spt3, stronger effect = lower value)?
**A.** The normalized growth was 1.03.

**Q.** What about the normalized growth (locus YDR502C, strain sam2, stronger effect = lower value) of the same compound?
**A.** The normalized growth was 1.01.

**Q.** What about the normalized growth (locus YEL003W, strain gim4, stronger effect = lower value) of the same compound?
**A.** Its normalized growth is 1.01.

**Q.** What about the normalized growth (locus YEL037C, strain rad23, stronger effect = lower value) of the same compound?
**A.** The normalized growth was 0.999.

**Q.** And the normalized growth (locus YEL061C, strain CIN8 (second series), stronger effect = lower value)?
**A.** Its normalized growth is 1.

**Q.** What about the normalized growth (locus YEL061C, strain CIN8, stronger effect = lower value) of the same compound?
**A.** Its normalized growth is 0.999.

**Q.** And the normalized growth (locus YER015W, strain faa2, stronger effect = lower value)?
**A.** The normalized growth was 1.

**Q.** And the normalized growth (locus YER016W, strain bim1, stronger effect = lower value)?
**A.** The normalized growth was 1.01.

**Q.** And the normalized growth (locus YER110C, stronger effect = lower value)?
**A.** The normalized growth was 1.

**Q.** What about the normalized growth (locus YER111C, strain swi4, stronger effect = lower value) of the same compound?
**A.** Its normalized growth is 1.02.

**Q.** What about the normalized growth (locus YER155C, strain BEM2 (second series), stronger effect = lower value) of the same compound?
**A.** Its normalized growth is 0.998.

**Q.** What about the normalized growth (locus YER155C, strain BEM2, stronger effect = lower value) of the same compound?
**A.** The normalized growth was 1.01.

**Q.** And the normalized growth (locus YER167W, strain BCK2, stronger effect = lower value)?
**A.** Its normalized growth is 1.01.

**Q.** And the normalized growth (locus YFR010W, strain ubp6, stronger effect = lower value)?
**A.** The normalized growth was 0.997.

**Q.** And the normalized growth (locus YGL078C, strain dbp3, stronger effect = lower value)?
**A.** The normalized growth was 1.

**Q.** And the normalized growth (locus YGL086W, strain mad1, stronger effect = lower value)?
**A.** The normalized growth was 1.

**Q.** And the normalized growth (locus YGL167C, strain pmr1, stronger effect = lower value)?
**A.** The normalized growth was 1.01.

**Q.** What about the normalized growth (locus YGL173C, strain kem1, stronger effect = lower value) of the same compound?
**A.** The normalized growth was 1.

**Q.** And the normalized growth (locus YGL227W, strain vid30, stronger effect = lower value)?
**A.** The normalized growth was 1.01.

**Q.** And the normalized growth (locus YGL240W, strain doc1, stronger effect = lower value)?
**A.** Its normalized growth is 1.05.

**Q.** And the normalized growth (locus YGL248W, strain PDE1, stronger effect = lower value)?
**A.** Its normalized growth is 1.

**Q.** What about the normalized growth (locus YGL253W, strain hxk2, stronger effect = lower value) of the same compound?
**A.** The normalized growth was 1.04.

**Q.** What about the normalized growth (locus YGR078C, strain PAC10, stronger effect = lower value) of the same compound?
**A.** The normalized growth was 1.01.

**Q.** What about the normalized growth (locus YGR135W, strain pre9, stronger effect = lower value) of the same compound?
**A.** Its normalized growth is 1.01.

**Q.** What about the normalized growth (locus YGR252W, strain gcn5, stronger effect = lower value) of the same compound?
**A.** The normalized growth was 1.12.

**Q.** And the normalized growth (locus YHR013C, strain ard1, stronger effect = lower value)?
**A.** Its normalized growth is 0.998.

**Q.** And the normalized growth (locus YHR027C, strain rpn1, stronger effect = lower value)?
**A.** The normalized growth was 1.

**Q.** And the normalized growth (locus YHR030C, strain SLT2, stronger effect = lower value)?
**A.** Its normalized growth is 1 and 0.991.

**Q.** And the normalized growth (locus YHR079C, strain IRE1 (second series), stronger effect = lower value)?
**A.** The normalized growth was 1.

**Q.** What about the normalized growth (locus YHR079C, strain IRE1, stronger effect = lower value) of the same compound?
**A.** The normalized growth was 0.998.

**Q.** And the normalized growth (locus YHR094C, strain hxt1, stronger effect = lower value)?
**A.** The normalized growth was 0.999.

**Q.** What about the normalized growth (locus YHR129C, strain ARP1, stronger effect = lower value) of the same compound?
**A.** The normalized growth was 1.02.

**Q.** And the normalized growth (locus YHR142W, strain chs7, stronger effect = lower value)?
**A.** Its normalized growth is 0.962.

**Q.** And the normalized growth (locus YHR200W, strain rpn10, stronger effect = lower value)?
**A.** The normalized growth was 0.998.

**Q.** And the normalized growth (locus YIL066C, strain RNR3, stronger effect = lower value)?
**A.** The normalized growth was 1.01.

**Q.** What about the normalized growth (locus YIL073C, strain SPO22, stronger effect = lower value) of the same compound?
**A.** Its normalized growth is 1.1.

**Q.** And the normalized growth (locus YIL125W, strain kgd1, stronger effect = lower value)?
**A.** The normalized growth was 1.01.

**Q.** What about the normalized growth (locus YIR030C, strain dcg1, stronger effect = lower value) of the same compound?
**A.** The normalized growth was 0.987.

**Q.** What about the normalized growth (locus YJL092W, strain hpr5, stronger effect = lower value) of the same compound?
**A.** The normalized growth was 1.01.

**Q.** And the normalized growth (locus YJL095W, strain BCK1 (second series), stronger effect = lower value)?
**A.** Its normalized growth is 1.

**Q.** And the normalized growth (locus YJL095W, strain BCK1, stronger effect = lower value)?
**A.** Its normalized growth is 1.

**Q.** And the normalized growth (locus YJL115W, strain asf1, stronger effect = lower value)?
**A.** Its normalized growth is 0.94.

**Q.** What about the normalized growth (locus YJL129C, strain trk1, stronger effect = lower value) of the same compound?
**A.** Its normalized growth is 1.11.

**Q.** What about the normalized growth (locus YJL134W, strain LCB3, stronger effect = lower value) of the same compound?
**A.** Its normalized growth is 1.

**Q.** And the normalized growth (locus YJL154C, strain vps35, stronger effect = lower value)?
**A.** The normalized growth was 0.991.

**Q.** And the normalized growth (locus YJL164C, strain tpk1, stronger effect = lower value)?
**A.** The normalized growth was 0.99.

**Q.** What about the normalized growth (locus YJL166W, strain qcr8, stronger effect = lower value) of the same compound?
**A.** The normalized growth was 0.996.

**Q.** What about the normalized growth (locus YJL168C, strain set2, stronger effect = lower value) of the same compound?
**A.** The normalized growth was 1.

**Q.** What about the normalized growth (locus YJL187C, strain SWE1 (second series), stronger effect = lower value) of the same compound?
**A.** The normalized growth was 0.997.

**Q.** What about the normalized growth (locus YJL187C, strain SWE1, stronger effect = lower value) of the same compound?
**A.** Its normalized growth is 1.

**Q.** And the normalized growth (locus YJR043C, strain POL32, stronger effect = lower value)?
**A.** Its normalized growth is 1.03.

**Q.** And the normalized growth (locus YJR066W, strain TOR1, stronger effect = lower value)?
**A.** Its normalized growth is 0.982.

**Q.** And the normalized growth (locus YJR075W, strain HOC1, stronger effect = lower value)?
**A.** Its normalized growth is 1.02.
